# Measurements reported in PubChem BioAssay (NCATS).
# Inconclusive results are not listed. Where a call stands in place of a potency, no number is given. Activity calls are given as the source filed them. Calls come from the whole dose curve; as a rule, active = well fitted inhibition curve with a large enough effect; inconclusive = small, poorly fitted or top-dose-only effect, or effect the other way; inactive = flat fitted curve, though single readings scatter.
# Assay: Quantitative high throughput screen for delayed death inhibitors of the malarial parasite plastid, 48 hour incubation (AID 488752); note: nearly all actives have a fitted effect of over 65% in size
# Conditions: Plasmodium falciparum growth; series mostly up to 28.7 µM
# Description: NIH Molecular Libraries Probe Production Network [MLPCN]
# NIH Chemical Genomics Center [NCGC]
# Assay Provider: David Fidock and Eric Ekland, Columbia University
# The goal of this screen is to discover new antimalarial compounds that act by inhibiting the development of the apicoplast in the malarial parasite Plasmodium falciparum. The biochemical processes that make this organelle essential for erythrocytic stage parasites are not well understood. However, antibiotics, such as azithromycin and tetracycline, which target the apicoplast translational machinery, have a potent antimalarial effect.
# We have developed a cell-based assay that measures parasite growth based on the expression of an integrated copy of a firefly luciferase reporter. To detect small molecules that cause this 'delayed death' phenotype, erythrocytes infected with the luciferase-expressing parasites were incubated with compounds for either one or two generations, corresponding to 48 and 96 hours, respectively. Compounds that inhibit parasite growth in the second generation, but not the first, should be enriched in antimalarials that target the apicoplast. Growth inhibition is detected by a decrease in luciferase activity
# Four microliters of culture medium (RPMI 1640 with 0.5% w/v Albumax (GIBCO), 24 mM sodium bicarbonate and 10 ug/mL gentamycin) were dispensed by a Multi-drop Combi into white solid 1536-well plates (Grenier) and 23 nL compound was added by a pin tool. Four microliters of infected erythrocytes (2% hematocrit, 0.1% parasitemia final concentration) in culture medium were dispensed and the plates incubated for 48 hours at 37 C in 5% CO2. Two microliters of luciferase detection reagent was added and luminescence was detected by a ViewLux (PerkinElmer) reader
# Potency is the fitted concentration of half-maximal effect.
row,SMILES,Potency
1,CC(NC(C)(C)C)C(=O)c1cccc(Cl)c1 (stereo not given),inactive
2,CC(=O)N1CCN(c2ccc(OC[C@H]3CO[C@](Cn4ccnc4)(c4ccc(Cl)cc4Cl)O3)cc2)CC1,8.28 µM (active)
3,O=c1[nH]oc2c1CCNC2,inactive
4,C[C@]12CCC(=O)C=C1CC[C@@H]1[C@@H]2CC[C@]2(C)C(=O)CC[C@@H]12,inactive
5,O=P1(N(CCCl)CCCl)NCCCO1 (stereo not given),inactive
6,CC(C)c1cccc(C(C)C)c1O,inactive
7,COc1ccc2c(c1OC)C(=O)O[C@H]2[C@@H]1c2cc3c(cc2CCN1C)OCO3,inactive
8,O=C(O)CCCc1ccc(N(CCCl)CCCl)cc1,inactive
9,CN1C(=O)CCS(=O)(=O)C1c1ccc(Cl)cc1 (stereo not given),inactive
10,CCC1(c2ccc(N)cc2)CCC(=O)NC1=O (stereo not given),inactive
11,NCCc1ccc(O)cc1,inactive
12,C=C(C)[C@H]1CN[C@H](C(=O)O)[C@H]1CC(=O)O,inactive
13,CCCCC/C=C\C/C=C\C/C=C\C/C=C\CCCC(=O)NCC(=O)O,inactive
14,CC(C)N(CCC(C(N)=O)(c1ccccc1)c1ccccn1)C(C)C (stereo not given),inactive
15,CC(C)(C)NCC(O)c1ccccc1Cl (stereo not given),inactive
